The results in this text go back to the supplement of paper PMC6992640.

Molecules are shown by their SMILES. ± gives the standard deviation of the averaged measurements.

Among the test systems are HCI01; HCI03; HCI09; HCI11; HCI16; UCD52; WHIM2; WHIM30; HCI13.
What all share (test): cell viability (% of vehicle); higher = less cytotoxic
What all share (settings): 10 µM; 72 h
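Note: PDX cells carrying CMV promoter-driven luciferase, viability read as total photon flux per second by IVIS imaging following D-luciferin, vehicle control 0.1% DMSO.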

Take `NCC(O)c1ccc(O)c(O)c1.O.O=C(O)C(O)C(O)C(=O)O` (stereo not given) [Noradrenaline bitartrate monohydrate]: the cell viability in the experiment with HCI01 turned out to be 86.8 ± 21; in the experiment with HCI03, 152; with HCI09, 133 ± 34; in the experiment with HCI11, 124; with HCI16, 160; in the experiment with UCD52, 142 ± 4.8. This molecule also displayed a cell viability in the experiment with WHIM2 of 73 ± 14.
Take `CCCc1nc(C(C)(C)O)c(C(=O)O)n1Cc1ccc(-c2ccccc2-c2nn[nH]n2)cc1` [Olmesartan]: the cell viability with HCI01 is 117 ± 4; with HCI03, 121; with HCI09, 130 ± 18; in the experiment on HCI11 (cells of an ER-positive luminal breast cancer xenograft) it was 113; with HCI16, 136; with UCD52 it was 121 ± 15. Further, the cell viability in the experiment on WHIM2 (cells of a triple-negative basal-like breast cancer xenograft) is 91.2 ± 3.6; in the experiment with WHIM30, 154 ± 25.
For the molecule `O=C(CCCN1CCN(c2ccccn2)CC1)c1ccc(F)cc1` [Azaperone], the cell viability worked out at 119 ± 25 in the experiment with HCI01; 114 in the experiment with HCI03; 96.7 ± 2.1 in the experiment with HCI09; 121 in the experiment on HCI11; 151 in the experiment with HCI16; 66.9 ± 13 in the experiment with UCD52. In addition, the results for the cell viability with WHIM2 and in the experiment on WHIM30 (cells of a triple-negative basal-like breast cancer xenograft) were 98.3 ± 4.7 and 85.8 ± 2.8, respectively.
On to `CCCN(CCC)S(=O)(=O)c1ccc(C(=O)O)cc1` [Probenecid], for which the cell viability was 102 ± 37 with HCI01; 142 in the experiment with HCI03; 125 ± 6.3 in the experiment on HCI09 (cells of a triple-negative luminal androgen receptor type breast cancer xenograft); 94.6 in the experiment on HCI11; 145 in the experiment with HCI16; 113 ± 6.4 in the experiment on UCD52 (cells of a triple-negative basal-like breast cancer xenograft). Moreover, the cell viability with WHIM2 came out at 92.7 ± 6.9; in the experiment on WHIM30 it was 155 ± 8.7.
Take `CO[C@H]1C(=O)[C@]2(C)[C@@H](OC)C[C@H]3OC[C@@]3(OC(C)=O)[C@H]2[C@H](OC(=O)c2ccccc2)[C@]2(O)C[C@H](OC(=O)[C@H](O)[C@@H](NC(=O)OC(C)(C)C)c3ccccc3)C(C)=C1C2(C)C` [Cabazitaxel]: the cell viability with HCI01 came out at 78.1 ± 51; in the experiment with HCI03 it was 113; in the experiment on HCI09, 66.2 ± 5.4; in the experiment on HCI11, 89.2; in the experiment on HCI13 (cells of an ER-positive luminal breast cancer xenograft), 106 ± 5.1; in the experiment with UCD52, 70.3 ± 4.9. In addition, the figures for the cell viability in the experiment on WHIM2 and in the experiment with WHIM30 were 72 ± 11 and 107 ± 4.8, respectively.
`CC(=O)OC1(C(C)=O)CCC2C3C=C(C)C4=CC(=O)CCC4(C)C3CCC21C` (stereo not given) [Megestrol Acetate]: the cell viability in the experiment with HCI01 is 112 ± 6.4; in the experiment with HCI03, 121; with HCI09 it was 106 ± 10; in the experiment with HCI11 it was 91.8; in the experiment with HCI16 it was 102; in the experiment with UCD52 it was 103 ± 16. Besides, the values for the cell viability with WHIM2 and with WHIM30 were 93.7 ± 14 and 127.9 ± 0.7, respectively.
Turning to `CCC(=O)OC1(C(=O)CCl)C(C)CC2C3CCC4=CC(=O)C=CC4(C)C3(F)C(O)CC21C` (stereo not given) [Clobetasol propionate], the cell viability in the experiment with HCI01 stood at 116 ± 22; with HCI03, 125; with HCI09, 116 ± 54; in the experiment on HCI11, 132; with HCI16, 196; in the experiment on UCD52, 142 ± 10. This molecule displayed a cell viability in the experiment on WHIM2 of 91 ± 25.
In the case of `O=C(Nc1c(Cl)cncc1Cl)c1ccc(OC(F)F)c(OCC2CC2)c1` [Roflumilast], the cell viability was 150 ± 8.4 in the experiment with HCI01; 145 in the experiment with HCI03; 118 ± 55 in the experiment on HCI09; 124 in the experiment on HCI11; 196 in the experiment on HCI16 (cells of a triple-negative basal-like breast cancer xenograft); 119 ± 10 in the experiment on UCD52. Also, the cell viability is 104 ± 15 in the experiment with WHIM2 and 151 ± 5.7 in the experiment with WHIM30.
Take `Cc1cc(Nc2cc(CN3CCOCC3)c3nc(C)c(Cc4ccc(Cl)cc4F)n3n2)n[nH]1`: the cell viability is 142 ± 56 in the experiment on HCI01 (cells of a triple-negative basal-like breast cancer xenograft); 116 with HCI03; 64.3 ± 15 in the experiment on HCI09; 196 in the experiment with HCI11; 199 with HCI16; 103 ± 19 with UCD52.
Turning to `CC(=O)O[C@@]12CO[C@@H]1C[C@H](O)[C@@]1(C)C(=O)[C@H](O)C3=C(C)[C@@H](OC(=O)[C@H](O)[C@@H](NC(=O)OC(C)(C)C)c4ccccc4)C[C@@](O)([C@@H](OC(=O)c4ccccc4)[C@H]21)C3(C)C` [Docetaxel], the cell viability in the experiment with HCI01 was 154 ± 26; with HCI03, 106; with HCI09 it was 99.9 ± 18; with HCI11 it was 124; in the experiment on HCI13, 116 ± 22; in the experiment on UCD52, 82 ± 10. In addition, the cell viability in the experiment on WHIM2 was 96.3 ± 7.4; in the experiment on WHIM30, 134 ± 5.3.
For the molecule `C#CC1(O)CCC2C3CCc4cc(OC)ccc4C3CCC21C` (stereo not given) [Mestranol], the cell viability with HCI01 stood at 131 ± 12; in the experiment with HCI03, 136; with HCI09, 94.681 ± 0.043; with HCI11, 106; in the experiment with HCI16, 104; with UCD52 it was 71.2 ± 21. Further, the cell viability in the experiment with WHIM2 was 159 ± 12; in the experiment with WHIM30 it was 121.2 ± 0.15.
Turning to `N=C(N)NCCCC[C@@H]1NC(=O)CCSSC[C@@H](C(N)=O)NC(=O)[C@@H]2CCCN2C(=O)[C@H](Cc2c[nH]c3ccccc23)NC(=O)[C@H](CC(=O)O)NC(=O)CNC1=O` [Eptifibatide], the cell viability stood at 101 ± 25 in the experiment on HCI01; 148 in the experiment on HCI03 (cells of an ER-positive luminal breast cancer xenograft); 120 ± 79 in the experiment on HCI09; 93.4 in the experiment with HCI11; 194 with HCI16; 123 ± 15 with UCD52. The cell viability with WHIM2 came to 101 ± 13; in the experiment on WHIM30 it was 138 ± 4.8.
Regarding `CCCCCC(O)C=CC1C(O)CC(=O)C1CCCCCCC(=O)O` (stereo not given) [Alprostadil], the cell viability was determined as 86.5 ± 76 in the experiment on HCI01; 124 in the experiment on HCI03; 145 ± 75 in the experiment with HCI09; 104 in the experiment on HCI11; 175 with HCI16; 124 ± 2.3 with UCD52. The cell viability came to 147 ± 12 with WHIM2 and 141 ± 4.9 in the experiment on WHIM30.
On to `C#C[C@]1(O)CC[C@H]2[C@@H]3CCC4=CC(=O)CC[C@@H]4[C@H]3C(=C)C[C@@]21CC` [Etonogestrel], for which the cell viability with HCI01 came out at 109 ± 47; in the experiment with HCI03, 135; in the experiment with HCI09, 102 ± 13; in the experiment with HCI11, 86.3; in the experiment with HCI16, 145; in the experiment on UCD52, 116 ± 14. For the same molecule, the cell viability amounted to 112 ± 30 in the experiment with WHIM2 and 146 ± 16 in the experiment with WHIM30.
For `O=c1c(O)c(-c2ccc(O)c(O)c2)oc2cc(O)cc(O)c12` [Quercetin], the cell viability was 124 ± 46 in the experiment with HCI01; 123 in the experiment with HCI03; 141 ± 4.7 in the experiment with HCI09; 99.2 in the experiment with HCI11; 151 with HCI16; 102 ± 1.3 with UCD52. Besides, the cell viability was 107.1 ± 0.64 in the experiment on WHIM2 and 128 ± 17 in the experiment with WHIM30.
As for `CCC(=O)OCC(=O)C1(OC(=O)CC)C(C)CC2C3CCC4=CC(=O)C=CC4(C)C3(Cl)C(O)CC21C` (stereo not given) [Beclomethasone dipropionate], the cell viability was determined as 131 ± 100 in the experiment on HCI01; 182 in the experiment on HCI03; 144 ± 8.8 in the experiment on HCI09; 123 in the experiment on HCI11; 175 in the experiment on HCI16; 133 ± 3.9 in the experiment with UCD52. Besides, the results for the cell viability in the experiment on WHIM2 and with WHIM30 were 128 ± 3.2 and 123 ± 10, respectively.
`Nc1nnc(-c2cccc(Cl)c2Cl)c(N)n1` [Lamotrigine]: the cell viability was found to be 95 ± 12 with HCI01; 155 in the experiment on HCI03; 134 ± 32 in the experiment on HCI09; 89.9 in the experiment with HCI11; 128 with HCI16; 112 ± 15 in the experiment on UCD52. Moreover, the cell viability was determined as 96.1 ± 13 with WHIM2 and 175 ± 4.1 in the experiment with WHIM30.
For the molecule `CC12CCC3c4ccc(O)cc4CCC3C1CCC2=O` (stereo not given) [Estrone], the cell viability in the experiment with HCI01 was determined as 99.5 ± 6.1; with HCI03 it was 112; in the experiment with HCI09, 97.3 ± 9.7; with HCI11 it was 102; in the experiment with HCI16, 89.5; in the experiment on UCD52 it was 87.3 ± 6.6. Besides, the cell viability in the experiment with WHIM2 is 113 ± 22; in the experiment with WHIM30, 153 ± 14.
